Measurements from PubChem BioAssay AID602293 (National Center for Advancing Translational Sciences (NCATS), 2012).
Screen size: about 1,300 compounds; about 30 (2%) were called active. Roughly 10% stayed inconclusive and do not appear here. Calls follow the shape of the dose curve; as a rule, active = well fitted inhibition curve with a large enough effect; inconclusive = small, poorly fitted or top-dose-only effect; inactive = flat fitted curve, though single readings scatter. The entries come from a sample that favours actives as a whole.

assay: qHTS for antagonists of the Thyroid Stimulation Hormone Receptor: Hit Validation in HTRF Activity in a Luteinizing Hormone Receptor Cell Line; settings: LHR-expressing cell line, cAMP HTRF, antagonist mode; series mostly up to 58 µM; activity change, negative = inhibition: at the top concentration
Summary of the method: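 HEK 293 cells stably expressing LH receptor, in DMEM with 10% FCS and 100 uM RO 20-1724, incubated with compound 30 min at room temperature. cAMP measured by competitive HTRF (anti-cAMP cryptate vs cAMP-d2), excitation 330 nm, emissions 615 and 660 nm.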
% is scaled to controls: 0 for no effect and ±100 for the full control effect; potency is read from the fitted curve at half-maximal effect.

| SMILES | activity change, negative = inhibition | Potency |
| --- | --- | --- |
| COC(=O)c1ccc(-c2noc(CN(C)CCC3CCCCO3)n2)cc1 (configuration not stated) | -0.562% (inactive) | – |
| O=C(COC(=O)c1ccccc1NS(=O)(=O)c1cccs1)NCC12CC3CC(CC(C3)C1)C2 | 1.8% (inactive) | – |
| CCOC(=O)c1ccc(NC(=O)c2nc(S(=O)(=O)Cc3ccccc3)ncc2Cl)cc1 | -2.38% (inactive) | – |
| Cc1ccc(-c2nc3ccc(C(=O)O)cc3nc2-c2ccc(C)cc2)cc1 | -1.76% (inactive) | – |
| O=c1c(Sc2ccccc2)c(C(F)(F)F)[nH]n1-c1ccccc1 | 2.36% (inactive) | – |
| COC(=O)c1c(NC(NC(C)=O)C(Cl)(Cl)Cl)sc2c1CCCC2 (configuration not stated) | 1% (inactive) | – |
| Nc1nc(SCc2ccccc2Cl)ns1 | 2.13% (inactive) | – |
| O=[N+]([O-])c1ccc(COc2cccc(CNc3ccc(F)cc3)c2)cc1 | 2.34% (inactive) | – |
| CCOc1cc(N2CCOCC2)c(OCC)cc1NC(=O)c1cc(S(=O)(=O)N2CCOCC2)ccc1C | -0.64% (inactive) | – |
| O=C(Nc1ccccc1)c1nnsc1S(=O)(=O)c1ccc(Cl)cc1 | -4.24% (inactive) | – |
| COc1cc(/C=N/OCC(=O)NC23CC4CC(CC(C4)C2)C3)ccc1OCc1ccccc1 | -8.02% (inactive) | – |
| O=S(=O)(Nc1cccnc1)c1ccc(C2CCCCC2)cc1 | 1.64% (inactive) | – |
| Cc1ccc2cccc(Oc3ncnc4scc(-c5ccccc5)c34)c2n1 | -7.58% (inactive) | – |
| CC(C)C[C@H](N)c1nnc(S(=O)(=O)Cc2ccc(F)cc2)o1 | -0.792% (inactive) | – |
| COc1ccc(/C=N/NC(=O)c2ccoc2C)cc1COc1c(C)cccc1C | -7.58% (inactive) | – |
| CCc1ccccc1NC(=O)CN1CCN(C(=O)CNC(=O)Cc2cccc3ccccc23)CC1 | 1.56% (inactive) | – |
| CCCCCCSc1nsc(NC(C)=O)n1 | 2.54% (inactive) | – |
| CCOC(=O)Cc1csc(NC(=O)COc2ccc(N(C)S(=O)(=O)c3cccs3)cc2)n1 | -4.36% (inactive) | – |
| CCCCCCSc1ccc(-c2nc3ccc(Cl)cn3c2NCCCC)cc1OC | -1.07% (inactive) | – |
| O=C(OCn1ncc(Cl)c(Cl)c1=O)c1ccccc1Cl | -5.91% (inactive) | – |
| COC(=O)CCN(Cc1cc(OC)ccc1OC)S(=O)(=O)c1ccccc1Br | 1.58% (inactive) | – |

| SMILES | activity change, negative = inhibition | Potency |
| --- | --- | --- |
| Cc1cccc(/C=C/C(=O)c2cc(Br)ccc(=O)c2O)c1 | -0.0449% (inactive) | – |
| CSc1nnc(C(C)(C)C)c(=O)n1/N=C/c1c(O)ccc2ccccc12 | 1.35% (inactive) | – |
| COc1cc(C(C)=O)ccc1OCC(=O)Nc1ccc(Cl)c(S(=O)(=O)N2CCOCC2)c1 | -7.28% (inactive) | – |
| O=C(Nc1ccc(SC(F)F)cc1)c1ccc2c(=O)n3c(nc2c1)CCC3 | -2.9% (inactive) | – |
| CC1CCN(c2ccccc2NC(=O)c2cc([N+](=O)[O-])ccc2N2CCOCC2)CC1 | -3.69% (inactive) | – |
| CCOc1cc(C(=S)N2CCOCC2)ccc1OC(=O)c1ccccc1 | -1.14% (inactive) | – |
| O=C(CSc1ccc(F)cc1)N1CCC(c2nc3ccccc3s2)CC1 | -2.02% (inactive) | – |
| COc1cc([N+](=O)[O-])cc(/C=C2/SC(=S)N(Cc3ccccc3)C2=O)c1O | -3.99% (inactive) | – |
| CCCCCCOc1ccc(NC(=O)CC2C(=O)N(CC)C(=S)N2Cc2ccco2)cc1 (configuration not stated) | 0.236% (inactive) | – |
| CCn1c(=NC(=O)CSC(C)=O)sc2cc(OC)ccc21 | -1.89% (inactive) | – |
| Cc1nc(NCCc2ccccc2)c(C#N)c(C)c1[N+](=O)[O-] | -0.65% (inactive) | – |
| O=C1NC(=S)S/C1=C\c1ccc2ccccc2c1 | -0.809% (inactive) | – |
| CCC(C)(C)C1CCC(NC(=O)N2CCN(c3ccccc3O)CC2)CC1 (configuration not stated) | -0.692% (inactive) | – |
| COc1ccc(NC(=O)/C(Cl)=C(/Cl)S(=O)Cc2ccccc2Cl)cn1 (configuration not stated) | – | 37.9 µM (active) |
| COc1ccc(Nc2ccc([N+](=O)[O-])c3nonc23)c(OC)c1 | 1.19% (inactive) | – |
| CCSc1nsc(NC(=O)Nc2cccc(OC)c2)n1 | 1.44% (inactive) | – |
| CC1Cc2ccccc2N1C(=O)COC(=O)/C=C/c1cccc(F)c1 (configuration not stated) | -1.41% (inactive) | – |
| COc1ccccc1-n1cnc2cc(NS(=O)(=O)c3ccc(Br)cc3)ccc21 | 0.0454% (inactive) | – |
| O=C(OCCc1cc2ccccc2c(=O)o1)c1ccccc1C(F)(F)F | -0.186% (inactive) | – |
| Cc1ccc(C)c(N2CCN(C(=O)CCS(=O)(=O)c3ccc4c(c3)CCN4C(=O)C3CC3)CC2)c1 | 0.0752% (inactive) | – |
| O=C(CSc1nc2cc(Cl)c(Cl)cc2[nH]1)c1ccc2c(c1)OCO2 | 2.41% (inactive) | – |

| SMILES | activity change, negative = inhibition | Potency |
| --- | --- | --- |
| Cc1onc(-c2ccccc2Cl)c1C(=O)NC(=S)Nc1ccc(C(C)C)cc1 | -0.899% (inactive) | – |
| CN(c1cccc(NC(=O)c2ccc(Cl)c(S(=O)(=O)Nc3ccccc3)c2)c1)S(C)(=O)=O | 1.14% (inactive) | – |
| CC1(C)CC2(CCCN3C(=O)CSC32)CCS1 (configuration not stated) | -0.704% (inactive) | – |
| CCOc1ccccc1N1CCN(C(=O)CCCN2C(=O)c3cccc4cccc(c34)C2=O)CC1 | 1.98% (inactive) | – |
| CCN(CC)S(=O)(=O)c1ccc(Oc2ccc(S(=O)(=O)N(CC)CC)cc2)cc1 | -2.52% (inactive) | – |
| Cc1ccc(S(=O)(=O)Nc2ccccc2N2CCCCC2)cc1 | -4.31% (inactive) | – |
| COc1ccc(Cc2nc(C(=O)Nc3ccc(Cl)cc3)cs2)cc1 | -1.91% (inactive) | – |
| CC1CCc2nc(NC(=O)CSc3nc4ccccc4o3)sc2C1 (configuration not stated) | -3.41% (inactive) | – |
| COc1ccc(NS(=O)(=O)c2ccc3c(c2)Cc2ccccc2-3)cn1 | 1.94% (inactive) | – |
| O=C(OCn1ncc(Cl)c(Cl)c1=O)c1cccc(C(F)(F)F)c1 | -0.844% (inactive) | – |
| CCCCn1c(-c2c(Cl)c(C)nn2C)n[nH]c1=S | 2.87% (inactive) | – |
| CSc1nsc(NC(=O)OCc2ccc(Cl)cc2)n1 | -0.863% (inactive) | – |
| O=C(NC1C2CC3CC(C2)CC1C3)c1ccc2c(c1)OCO2 (configuration not stated) | 1.26% (inactive) | – |
| O=C(CN1C(=O)NC2(CCCCCC2)C1=O)N1CCC(Cc2ccccc2)CC1 | -0.781% (inactive) | – |
| CC1CCN(S(=O)(=O)c2cccc(C(=O)N3CCN(c4ccc(F)cc4)CC3)c2)CC1 | -1.37% (inactive) | – |
| O=S(=O)(Nc1ccc2cn[nH]c2c1)c1cc(Br)ccc1Br | -0.271% (inactive) | – |
| O=C(Nc1ccc(Cl)c(S(=O)(=O)N2CCOCC2)c1)c1ccc(OCC2CCCO2)cc1 (configuration not stated) | – | 37.9 µM (active) |
| O=C(N1CCN=C1SCc1cccnc1)C12CC3CC(CC(C3)C1)C2 | -1.74% (inactive) | – |
| COc1cccc(-c2nc(-c3ccc(NC(=O)c4cccnc4)cc3)no2)c1 | -3.43% (inactive) | – |
| COc1ccc(S(=O)(=O)N2CCOC23CCN(C(=O)c2ccc(Cl)cc2Cl)CC3)cc1 | -0.906% (inactive) | – |
